# Assay outcomes (PubChem BioAssay)
# In the library only some 9.2% were active in any assay of this set; here they are far more common.
# FLuc modulator: firefly luciferase modulation, counter-screen for miR-21 project | hit rate 6.9% among 360,000 | Potency, µM (top dose mostly 57.5 µM), inactives show at the highest dose activity change, negative = inhibition, hits mostly inhibitors | purified FLuc, Km substrates, luminescence inhibition | P08659;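 further: plate controls were vehicle for no effect and reference inhibitor for full effect; nearly all actives have a fitted effect of over 55% in size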
# Target sequence (P08659 whole entry, looked up): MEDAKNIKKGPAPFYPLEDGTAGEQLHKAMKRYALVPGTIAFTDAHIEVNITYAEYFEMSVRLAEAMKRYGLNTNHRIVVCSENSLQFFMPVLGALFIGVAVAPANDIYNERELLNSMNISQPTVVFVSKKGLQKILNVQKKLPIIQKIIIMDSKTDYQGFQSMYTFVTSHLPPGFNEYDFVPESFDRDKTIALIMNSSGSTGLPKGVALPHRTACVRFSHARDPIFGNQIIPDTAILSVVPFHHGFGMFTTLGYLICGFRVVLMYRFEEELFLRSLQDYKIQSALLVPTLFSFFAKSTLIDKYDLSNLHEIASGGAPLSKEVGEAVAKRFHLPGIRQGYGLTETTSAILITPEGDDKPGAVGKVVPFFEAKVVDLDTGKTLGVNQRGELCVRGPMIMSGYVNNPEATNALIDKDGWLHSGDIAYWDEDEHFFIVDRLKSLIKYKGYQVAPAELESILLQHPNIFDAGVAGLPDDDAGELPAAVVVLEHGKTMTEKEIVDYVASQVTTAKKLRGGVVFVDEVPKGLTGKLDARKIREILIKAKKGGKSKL
#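 Purified P. pyralis luciferase (10nM final) with 10uM D-luciferin and 10uM ATP (Km levels) in 50mM Tris acetate pH 7.5, 10mM Mg acetate, 0.01% Tween-20, 0.05% BSA; qHTS 6-point titration, ~60 µM downward; luminescence read.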
# Rab9 promoter act: activates the Rab9 promoter; Huh7 Rab9 promoter-luciferase reporter, luminescence, 24 h; Potency, µM (highest dose often 9.22 µM), inactives show at the top dose activation, negative = inhibition, hits mostly activators; hit rate 2.8% among 320,000; AID 485297; further: % of control where 0% means no effect; nearly all actives have a fitted effect of over 60% in size
#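 Luminescence read-out: Huh7 cells stably expressing Rab9-luciferase, treated 24 h with compound at 37 °C, then lysed with luciferase reagent for 10 min at ambient before reading.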
# NPC1 promoter act: NPC1 promoter activation; Huh7 NPC1 promoter luciferase reporter, 24 h; Potency, µM (doses to about 9.22 µM), inactives show top-dose activation, most hits filed as activators; hit rate 2.4% among 320,000; AID 485313; further: % of control where 0% means no effect; nearly all actives have a fitted effect of over 60% in size
#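 Cells: Huh7 expressing luciferase under the NPC1 promoter, 1500/well. Seeded 2 h, compound added, incubated 24 h at 37 °C. Luciferase reagent, 10 min ambient, then luminescence.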
# SMN2 splice up: increases expression of the SMN2 splice variant; Potency, µM (top dose mostly 46.1 µM), for the others: top-dose activity change, positive = activation, actives largely listed as activators; HEK293 SMN2-luciferase splicing reporter, luminescence, 30-36 h; hit rate 2.8% among 210,000; further: % of control where 0% means no effect; nearly all actives have a fitted effect of over 55% in size
#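 HEK293 cells carry an SMN2 […]–luciferase reporter in which exon 7 inclusion puts luciferase in frame. Cells were plated 10-12 h before compound addition, then incubated 30-36 h at 37C. ONE-Glo luminescence was read; sodium butyrate at 4.5 mM final served as control.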
# ELG1 DNA repair: inhibitors of ELG1-dependent DNA repair in HEK293T cells; HEK293T ELG1-luciferase reporter, luminescence, 16 h; DNA damage induced by 5-fluorouridine; Potency, µM (series often up to 46.1 µM), inactives show at the highest dose activity change, negative = inhibition, actives largely listed as inhibitors; hit rate 2.3% among 330,000; AID 504467; further: on the % scale 0 is the no-effect control and ±100 the full control effect; nearly all actives have a fitted effect of over 55% in size
#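 Overnight (16 hr) co-exposure of 2,000 cells/well to 5-fluorouridine and compound at 37 °C preceded detection. Luciferase was quantified via ONE-Glo luminescence; loss of signal denotes inhibition.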
# ELG1 genotoxic: induces genotoxicity in HEK293T cells with luciferase-tagged ELG1; HEK293T ELG1-luciferase reporter, luminescence, 16 h; Potency, µM (titrated, usually from 46 µM), for inactives: at the highest dose activity change, positive = activation, usual class: activators; hit rate 1.3% among 330,000; AID 504466; further: % of control where 0% means no effect; nearly all actives have a fitted effect of over 60% in size
#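 HEK293T cells expressing luciferase-tagged ELG1 were treated with compound or DMSO for 16 hr at 37°C. Luciferase activity was then read after 30 min with ONE-Glo at room temperature; rising signal flags genetic stress.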
# * marks the source's active call; other numbers are inactive results; ? = inconclusive; . = no result given. The call rests on the fitted dose curve; in most records, active means well fitted curve in the direction sought with a large enough effect; inconclusive means small, poorly fitted or top-dose-only effect, or another doubt; inactive means no such curve, though single readings can be large; an effect the other way counts as inactive or inconclusive. Potency means the concentration at half of the fitted maximal effect.
SMILES,FLuc modulator,Rab9 promoter act,NPC1 promoter act,SMN2 splice up,ELG1 DNA repair,ELG1 genotoxic
Cc1cccc(NC(=O)c2sc3nc4c(cc3c2N)CCCCCC4)c1C,0%,.,.,-2%,.,.
C=CCC(C#N)(c1ccc(OC)c(OC)c1)c1cnccn1 (stereo unspecified),2%,2%,1%,.,9%,6%
Cc1ccc2oc(C(=O)N(C)Cc3ccc(C)o3)c(C)c2c1,27µM*,12%,9%,.,?,12%
O=C(Nc1ccc(-c2nc3ccccc3o2)c(O)c1)c1cc(Cl)ccc1Cl,?,.,.,5%,.,.
CCc1ccn2cc(-c3ccc4c(c3)OCO4)nc2c1,0.06µM*,?,?,.,?,0.18µM*
Cc1ccccc1C(=O)Nc1nc(-c2cccnc2)cs1,-2%,2%,15%,.,0%,3%
Cc1cccn2cc(-c3cccc(NC(=O)c4cccs4)c3)nc12,4.8µM*,24%,13%,18%,?,5%
Cc1cc(Cl)ccc1NS(=O)(=O)c1c(C(=O)N2CCC(C)CC2)c(C)n(C)c1C,-9%,.,.,.,.,.
Clc1ccc(OCc2cn3ccccc3n2)c2ncccc12,12µM*,2.8µM*,3.5µM*,.,?,?
CC(C)CC(NC(=O)CNC(=O)C1O[C@@H]2OC(C)(C)O[C@@H]2[C@H]2OC(C)(C)O[C@@H]12)C(=O)O (stereo partly specified),3%,-2%,-5%,.,?,5%
Cc1c(NC(=O)c2ccccc2NC(=O)c2ccccc2)cccc1C(=O)O,17µM*,4%,0%,.,5%,2%
CCN(CC)C(=S)SCC(=O)c1c(C)[nH]c2ccccc12,?,3%,0%,?,-6%,2%
Nc1cc(=O)nc(SCC(=O)Nc2ccc(F)cc2)n1-c1ccccc1Cl,-16%,.,.,0%,.,.
COc1ccc(/C=N/NC(=O)CN(C)S(=O)(=O)c2ccc(NC(C)=O)cc2)cc1,?,-4%,-5%,.,9%,-3%
Cc1ccc(CSc2nc3cccnc3n2Cc2ccc(C(=O)NCc3ccco3)cc2)cc1,0.6µM*,.,.,.,.,.
COc1ccc(N=CC2=C(O)CC(C)(C)CC2=O)cc1,19µM*,11%,-2%,-12%,?,?
CN(CC(=O)Nc1ccccc1Cl)C(=O)CSc1nncs1,6%,-5%,-1%,.,28%,2%
O=C(NNc1ccccc1)C(=O)NNS(=O)(=O)c1ccc(CCCl)cc1,0%,0%,2%,.,6.5µM*,9%
Cc1ccc(-n2ncc3c2CCCC3NC(=O)c2ocnc2C)cc1C (stereo unspecified),0%,-32%,-34%,.,?,9%
COc1ccc(C(=O)CN2C(=O)c3ccccc3C2=O)c(OC)c1,15µM*,?,24%,.,?,?
CCn1nc(C)c(Br)c1-c1nc(CS(=O)(=O)c2ccsc2)no1,-18%,8%,12%,.,17%,3%
Cc1ccc(C(=O)CSc2ncnc3ccccc23)o1,13µM*,4µM*,4µM*,11%,?,12%
COc1cc(OC)cc(C(=O)Nc2ccc(-c3nc4ccccc4s3)c(C)c2)c1,-8%,.,.,.,.,.
COc1ccc(CCNC(=O)C2c3ccccc3C(=O)N2Cc2ccccc2)cc1OC (stereo unspecified),-5%,.,.,.,.,.
Nc1nc(-c2ccc3ccccc3c2)cs1,3.8µM*,0.79µM*,3.2µM*,11µM*,?,4.6µM*
SMILES,FLuc modulator,Rab9 promoter act,NPC1 promoter act,SMN2 splice up,ELG1 DNA repair,ELG1 genotoxic
COc1ccccc1NC(CC(=O)c1ccccc1)C(=O)OCC(=O)c1ccc(C)cc1 (stereo unspecified),3.4µM*,26%,10%,8.9µM*,?,2.3µM*
CC(C)CS(=O)(=O)c1oc(-c2ccc(F)cc2)nc1S(=O)(=O)c1ccccc1,-8%,.,.,12%,.,.
COc1ccc(N(CC(=O)NCCSCc2ccco2)S(=O)(=O)c2ccccc2)cc1Cl,0%,0%,2%,.,-26%,-12%
CCN(c1cccc(C)c1)S(=O)(=O)c1nnc(NC(=O)c2ccccc2Cl)s1,13µM*,.,.,.,.,.
CCOC(=O)c1c(NC(=O)c2cccs2)sc2c1CCN(C(=O)OCC)C2,-3%,1%,-3%,?,?,-16%
CC(C)Cc1nc2oc3c(Cl)ncnc3c2c2c1CCCC2,-3%,-5%,-6%,.,6%,10%
COc1cc(NC2c3ccccc3C(=O)N2c2ccc(C)cn2)cc(OC)c1OC (stereo unspecified),?,?,?,11µM*,?,?
CC(C)c1ccc(C(=O)Nc2ccc(-c3nc4ccccc4s3)c(Cl)c2)cc1,-10%,.,.,?,.,.
COc1cccc(Nc2ccccc2C(=O)O)c1,27µM*,13%,1%,?,?,13%
CCC(C)c1ccccc1NC(=O)c1cc2cccc([N+](=O)[O-])c2[nH]1 (stereo unspecified),?,0%,18%,.,21µM*,-10%
Clc1ccc(-c2nnc(-c3ccccc3)c(-c3ccccc3)n2)cc1,0%,-2%,-1%,.,0%,-3%
CCOC(=O)C1CCN(CC(=O)Nc2c(C(=O)OC)[nH]c3ccc(Cl)cc23)CC1,-2%,-22%,-12%,-69%,21µM*,-19%
CN(Cc1cnn(Cc2ccccc2)c1)C(=O)c1cccc(S(=O)(=O)N2CCOCC2)c1,4%,-15%,-20%,.,-21%,-1%
O=C(Nc1ccc([N+](=O)[O-])cc1)Nc1ccon1,1%,-16%,-12%,.,3%,-3%
COc1ccccc1Cn1c(/C=C/c2ccccc2)nc2ccccc21,3µM*,?,18%,?,?,16%
COc1ccc(CN2CCN(C(=O)C3CCN(S(=O)(=O)c4cccs4)CC3)CC2)c(OC)c1OC,-4%,-12%,-5%,-35%,10µM*,-5%
O=C(CSc1nc(C(F)(F)F)cc(=O)[nH]1)N1CCC(Cc2ccccc2)CC1,3%,1%,-4%,.,-2%,-6%
Cc1nn(-c2ccccc2)c(C)c1/C=N/NC(=O)c1ccccc1O,1.9µM*,12%,2%,.,?,9%
Cc1cc(C)c(OCC(=O)Nc2cccc(O)c2)cc1C,1.5µM*,?,10%,11%,?,5.2µM*
